The list is not random: actives were taken first. Their share in the collection is about 2.8%.
IP6K1 inh – IP6K1 kinase inhibition. Q92551. IP6K1 kinase, ADP-Glo luminescence, 2 h; hits give low values. activity change, % (series mostly up to about 58 µM). 0.81% of 140,000 active; in the data active = activity change below about -25%; note: % is set by controls: 0 for no effect and ±100 for the full control effect
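ADP-Glo luminescence measures ADP made by human IP6K1 during a 2 h RT reaction with ATP/IP6 (mix at 1.3 mM/130 uM); top library doses 57.5 and 19.1 uM final.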
SNCA viab count – reduces viability of HEK-293 SNCA reporter cells | 0.12% of 150,000 active | HEK-293-SNCA-luc viability, GF-AFC fluorescence, 24 h | Potency, µM (top dose mostly 57.1 µM), for the others: at the highest dose activity change, negative = cytotoxicity, most hits filed as cytotoxic;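 note: potency is the fitted concentration of half-maximal effect; 0% = DMSO-treated cells and -100% = medium-only wells without cells; nearly all actives have a fitted effect of over 30% in size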
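Cytotoxicity counterscreen: after 24 h compound treatment of genome-edited SNCA-luciferase HEK-293 cells, live-cell protease substrate GF-AFC read by fluorescence after 30 min; activity scaled between DMSO (0%) and medium-only (-100%), curves Hill-fitted.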
KDM5B inhibitor – blocks human KDM5B histone demethylase activity; Q9UGL1; KDM5B demethylase, FDH-coupled NADH fluorescence (FDH is formaldehyde dehydrogenase); Potency, µM (highest dose often 57.7 µM), most hits filed as inhibitors; AID 1347165; 2.6% of 220,000 active; note: potency is the fitted concentration of half-maximal effect; 0% is about no effect; nearly all actives have a fitted effect of over 70% in size
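Compound dilutions met 200 nM (final) KDM5BΔAP for 10 min at room temperature before substrate addition. The substrate mix held 12.5 µM H3K4me3 with cofactors 25 µM α-ketoglutarate and 50 µM Fe²⁺. NADH signal gain over 30 min defined activity.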
SNCA expr inhib – SNCA gene expression inhibition | HEK-293 SNCA-luciferase knock-in, luminescence, 24 h | AID 1671194 | Potency, µM (titrated, usually from 57.2 µM), for the others: top-dose activity change, negative = inhibition, hits mostly inhibitors | 0.17% of 140,000 active;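 note: potency is the fitted concentration of half-maximal effect; plate controls were DMSO cells for no effect and cell-free wells for full effect; nearly all actives have a fitted effect of over 45% in size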
IP6K1 inh cnf – confirmation of human IP6K1 inhibitors; shares compounds with IP6K1 inh; recombinant IP6K1 kinase, ADP-Glo luminescence, 2 h; Potency, µM (titrated, usually from 49 µM), for the others: at the top dose activity change, negative = inhibition, actives largely listed as inhibitors; 13% of 1,200 active; note: potency is the fitted concentration of half-maximal effect; % is set by controls: 0 for no effect and ±100 for the full control effect; nearly all actives have a fitted effect of over 65% in size
Starred values were filed as active, the others as inactive; [ ] = another dose, or the depositor's remark. Unless noted, calls come from the whole dose curve; as a rule, active = well fitted curve in the direction sought with a large enough effect; inconclusive = small, poorly fitted or top-dose-only effect, or another doubt; inactive = no such curve, though single readings can be large; an effect the other way counts as inactive or inconclusive.

`CN1C[C@@H](NC(=O)Nc2ccccc2)C[C@H]1c1nc(-c2ccccc2)no1` gave IP6K1 inh -25*, SNCA viab count 2%[87.6 µM], KDM5B inhibitor 35µM*, SNCA expr inhib 49%[87.6 µM] and IP6K1 inh cnf inconclusive.
Screening CCCNc1c(NC(=O)Nc2ccc(Cl)cc2)c(=O)oc2ccccc12 returned KDM5B inhibitor inactive.
For COc1ccccc1-c1ccc(C(=O)N2CCC(NC(=O)Cc3cccc(Cl)c3)CC2)cc1 the results were IP6K1 inh 10, SNCA viab count -14%[12.5 µM] and SNCA expr inhib inconclusive.
CC(Sc1nnc(N2CCCC2)n1-c1cccc(Cl)c1)c1nc(-c2ccco2)no1 (stereo not drawn) was read as KDM5B inhibitor inactive.
Screening CC(=O)N1CCN(C(=O)Cc2ccc(Nc3ncc(F)c(Nc4ccc(C(=O)Nc5ccccc5Cl)cc4)n3)cc2)CC1 returned IP6K1 inh -30*, SNCA viab count inconclusive and IP6K1 inh cnf inconclusive.
Cn1c(=O)c2c(nc(Nc3cccc(Cl)c3)n2CC(=O)O)n(C)c1=O was read as KDM5B inhibitor inactive.
Screening O=C(c1ccc(F)cc1)N1Cc2[nH]cnc2C[C@H]1c1nc(-c2ccc(Cl)cc2)no1 returned IP6K1 inh -39*, SNCA viab count -3%[87.6 µM], KDM5B inhibitor inactive, SNCA expr inhib 2%[87.6 µM] and IP6K1 inh cnf inconclusive.
`Cn1c(COc2ccccc2Cl)nnc1SCCOc1ccc(Cl)cc1` gave KDM5B inhibitor inactive.
For COc1cc(-c2cnc3ccccc3c2)cc2c1OCCNC2 the results were IP6K1 inh 11, SNCA viab count 8%, KDM5B inhibitor inactive and SNCA expr inhib -5%.
COc1cccc(N2CCN(S(=O)(=O)c3ccc(-c4cnc(C5CC5)o4)cc3)CC2)c1 was read as IP6K1 inh -35*, SNCA viab count 2%, KDM5B inhibitor inactive, SNCA expr inhib 25% and IP6K1 inh cnf inconclusive.
O=c1ncn(CC2CC2)c2ccc(-c3ccoc3)nc12 was read as IP6K1 inh -32*, SNCA viab count -5%[87.6 µM], KDM5B inhibitor 32µM*, SNCA expr inhib 2%[87.6 µM] and IP6K1 inh cnf -4%[92.2 µM].
Screening CN(C)c1ccc(C(=O)Nc2cnc3ccccc3c2)cc1 returned KDM5B inhibitor inactive.
`CN1CCN(Cc2ccc(-c3cnc4[nH]cc(-c5ccc6[nH]ccc6c5)c4c3)cc2)CC1` gave IP6K1 inh -47*, SNCA viab count -30% and IP6K1 inh cnf 9.2µM*.
`CC(C)Cc1nc(CN(C)C(=O)c2cccc(CCC(C)(C)O)c2)no1` gave IP6K1 inh -32*, SNCA viab count -8%, KDM5B inhibitor inactive, SNCA expr inhib inconclusive and IP6K1 inh cnf -12%.
For Oc1cccc(-c2nc(N3CCOCC3)c3oc4ncccc4c3n2)c1 the results were SNCA viab count -9%[87.6 µM], SNCA expr inhib inconclusive and IP6K1 inh cnf inconclusive.
`O=[S+]([O-])(NC1CCN(Cc2ccc(-c3ccsc3)cc2)C1)c1cccs1` (stereo not drawn) gave IP6K1 inh -13, SNCA viab count -13% and SNCA expr inhib inconclusive.
CCCCN(Cc1ccco1)C(=O)Cn1ncc2c([nH]c3ccccc32)c1=O was read as IP6K1 inh 17, SNCA viab count -17%, KDM5B inhibitor inconclusive and SNCA expr inhib -20%.
`CCc1cccc(NC(=O)C2CCN(S(=O)(=O)c3cccc(-c4noc(C)n4)c3)CC2)c1` gave IP6K1 inh 46, SNCA viab count 0%, KDM5B inhibitor inactive and SNCA expr inhib inconclusive.
Cc1ccc(NC(=O)CN2C(=O)NC(Cc3c[nH]c4ccccc34)C2=O)cc1F (stereo not drawn) was read as KDM5B inhibitor inactive.
For COc1ccc(C(=O)Nc2ccc(CCc3nc4ccc(C)cc4[nH]3)cc2)c(OC)c1 the results were KDM5B inhibitor inactive.
`CC(C)(C)c1coc2cc3oc(=O)c4ccccc4c3cc12` gave KDM5B inhibitor inactive.
CCc1oc2ccccc2c1C(=O)c1cc(I)c(O)c(I)c1 was read as IP6K1 inh -56*, SNCA viab count 62%[23.9 µM], SNCA expr inhib -13%[25.6 µM] and IP6K1 inh cnf 3.5µM*.
COc1ccccc1N1CCCc2ncc(C(=O)Nc3cccc(C(F)(F)F)c3)cc21 was read as IP6K1 inh 0, SNCA viab count 3%[87.6 µM], KDM5B inhibitor 32µM* and SNCA expr inhib 11%[87.6 µM].
COc1ccc(-c2ccnc3nc(Cc4ccc(F)cc4)nn23)cc1 was read as IP6K1 inh 0, SNCA viab count -1%, KDM5B inhibitor inactive and SNCA expr inhib 4%.
`Nc1nnc(SCC(=O)Nc2ccccc2)s1` gave IP6K1 inh -2, SNCA viab count 5%, KDM5B inhibitor inconclusive and SNCA expr inhib 68%.
Screening CC1CN(CCOc2ccc(C#N)cc2)CCO1 (stereo not drawn) returned KDM5B inhibitor inactive.
`Cc1nn(CC(=O)NCc2ccc(Cl)cc2)c(=O)c2cc3sccc3n12` gave IP6K1 inh -9, SNCA viab count 7%, KDM5B inhibitor inactive and SNCA expr inhib 4%.
`CCCCOc1ccccc1C1CC(=O)Nc2cc(C)c(C)cc21` (stereo not drawn) gave IP6K1 inh -28*, SNCA viab count inconclusive, KDM5B inhibitor inactive, SNCA expr inhib inconclusive and IP6K1 inh cnf -10%.
For O=C(Cc1ccccc1)Nc1sc2c(c1C(=O)Nc1cccc(Cl)c1)CCCCC2 the results were IP6K1 inh -29*, SNCA viab count -12%, KDM5B inhibitor inactive, SNCA expr inhib 11% and IP6K1 inh cnf 3%.
Screening CC(=O)N1CCC(Cc2noc(-c3ccccc3)n2)C1 (stereo not drawn) returned IP6K1 inh -3, SNCA viab count -7%, KDM5B inhibitor inactive and SNCA expr inhib 33%.
CCc1ccccc1NC(=O)c1ccc2nc(C(C)C)oc2c1 was read as IP6K1 inh -36*, SNCA viab count 3%, KDM5B inhibitor inactive, SNCA expr inhib -21% and IP6K1 inh cnf -3%.
Screening Cc1ccc(-c2cc(C(=O)N3CCN(C(=O)c4ccco4)CC3)c3ccccc3n2)o1 returned KDM5B inhibitor inactive.
`CCNC(=S)NCC12CC3CC(CC(C3)C1)C2` gave KDM5B inhibitor inactive.
`O=C(Cn1cc(S(=O)(=O)Cc2cccc(Cl)c2)c2ccccc21)Nc1ccc(F)c(Cl)c1` gave IP6K1 inh -37*, SNCA viab count -17%, KDM5B inhibitor inactive, SNCA expr inhib -26% and IP6K1 inh cnf 0%.
Screening Cc1ccc(S(=O)(=O)NCc2ccc(N3CCCC3)nc2)cc1C returned KDM5B inhibitor inactive.

Source: PubChem (National Center for Advancing Translational Sciences (NCATS))
